Results filed as inconclusive are left out. A call without a number means that no potency is given here. Calls of active or inactive are those of the source. The call rests on the fitted dose curve; in most records, active means well fitted cell-killing curve with a large enough effect in the repeat runs; inconclusive means weak or mixed curves; inactive means flat fitted curve, though single readings scatter.
Experiment: qHTS RealTime-Glo MT Cell Viability Assay in HepG2 cells - 32 hour (AID 1224877); further: nearly all actives have a fitted effect of over 55% in size
Conditions: RealTime-Glo luminescence; series mostly up to 76.8 µM
Source text: U.S. Tox21 Program National Center for Advancing Translational Sciences [NCATS] NIH Chemical Genomics Center [NCGC] U.S. Environmental Protection Agency [EPA] National Institutes of Environmental Health Sciences [NIEHS] National Toxicology Program [NTP] U.S. Food and Drug Administration [FDA] Tox21 Assay Overview: Measure of cell viability is critical in the cell-base assay. Analysis of cell viability is necessary for the characterization of cell responses to cytotoxic drugs and environmental stress. A RealTime-Glo MT Cell Viability Assay to monitor cell viability in real time of continues cell culture during 40 hours of compound treatment was used to screen Tox21 10K library compounds in HepG2 cells. The RealTime-Glo MT Cell Viability Assay is a nonlytic, homogeneous, bioluminescent method to measure cell viability in real time using a simple, plate-based method. The assay involves adding NanoLuc luciferase and a cell-permeant prosubstrate to cells in culture. Viable cells reduce the proprietary prosubstrate to generate a substrate for NanoLuc luciferase. This substrate diffuses from cells into the surrounding culture medium, where it is rapidly used by the NanoLuc Enzyme to produce a luminescent signal. The signal correlates with the number of viable cells, making the assay well suited for cytotoxicity studies.
Tox21 Assay Protocol Summary: The mixture of HepG2 cell suspension and reagents were dispensed at 600cells/6 ul/well in 1536-well tissue culture treated black solid bottom plates using a Multidrop dispenser. After the assay plates were incubated at a 37 C/5% CO2 incubator for 5 hours, 23 nL of compounds dissolved in DMSO, positive and negative controls was transferred to the assay plate by a pintool work station. The plates were incubated at 37 C for 40 hours. The luminescence intensity were measured at 0h, 8h, 16h, 24h, 32h and 40h time points using ViewLux plate reader during compound treatment.
Potency means the concentration at half of the fitted maximal effect.

SMILES | Potency
COc1ccc(S(=O)(=O)Nc2nnc(CC(C)C)s2)cc1 | inactive
CC(C)Nc1nc(N)nc(Cl)n1 | inactive
CC(C)(CO)[C@@H](O)C(=O)NCCC(=O)O | inactive
O=C(C(Cl)Cl)N1CCOC12CCCCC2 | inactive
Cc1c[nH]c(=S)[nH]c1=O | inactive
CCCCC(CC)COC(=O)COc1cc(Cl)c(Cl)cc1Cl (stereo not given) | inactive
COC(C)CCO (stereo not given) | inactive
CCCCCCCCc1ccc(S(=O)(=O)O)cc1 | inactive
C=O | inactive
O=C(O[C@@H](C(=O)O)[C@@H](OC(=O)c1ccccc1)C(=O)O)c1ccccc1 | inactive
C[C@@H](N)C(=O)O | inactive
CCN(CC)CCNC(=O)COc1ccc(Cl)cc1 | inactive
COC(=O)N[C@H](C(=O)N[C@@H](Cc1ccccc1)[C@@H](O)CN(Cc1ccc(-c2ccccn2)cc1)NC(=O)[C@@H](NC(=O)OC)C(C)(C)C)C(C)(C)C | inactive
CC(C)(C)C1CCCCC1=O (stereo not given) | inactive
CCN[C@H]1CN(CCCOC)S(=O)(=O)c2sc(S(N)(=O)=O)cc21 | inactive
CC(C)=CCC[C@](C)(O)[C@@H]1CC=C(C)CC1 | inactive
ClC(Cl)Cl | inactive
Nc1ccc2ccccc2c1S(=O)(=O)O | inactive
CCCCNC(=S)NCCCC | inactive
CC(C)=CCCC(C)CCOC=O (stereo not given) | inactive

SMILES | Potency
C1CCOC1 | inactive
COC(=O)c1ccc(OC)cc1 | inactive
Cn1cnc2c(F)c(Nc3ccc(Br)cc3Cl)c(C(=O)NOCCO)cc21 | 535 nM (active)
CCOC(=O)NCCC[Si](OCC)(OCC)OCC | inactive
OCc1ccccc1O | inactive
COC(=O)/C=C(/C)N | inactive
O=c1[nH]c(=O)n([C@H]2C[C@H](O)[C@@H](CO)O2)cc1C(F)(F)F | inactive
Cc1ccccc1C(=O)Nc1ccc(C(=O)N2CCCC(O)c3cc(Cl)ccc32)c(C)c1 (stereo not given) | inactive
COc1ccc2nc(NC(=O)Nc3ccccc3)sc2c1 | inactive
CS(=O)(=O)c1ccc([C@@H](O)[C@@H](CF)NC(=O)C(Cl)Cl)cc1 | inactive
O=C(CCCl)NCc1ccccc1 | inactive
C=CC(C)(O)CC/C=C(\C)CCC=C(C)C (stereo not given) | inactive
O=Cc1ccc(F)c(Br)c1 | inactive
Cc1nc(N)nc(N)c1-c1ccc(Cl)c(Cl)c1 | inactive
CC(C)O | inactive
Clc1cccc(-c2cc(Cl)cc(Cl)c2)c1 | inactive
NS(=O)(=O)c1cc(-c2nn[nH]n2)c(NCc2cccs2)cc1Cl | inactive
CN1C(=O)CC(c2ccccc2)C1=O (stereo not given) | inactive
CO[Si](C)(C)OC | inactive
CCCS(=O)c1ccc2nc(NC(=O)OC)[nH]c2c1 (stereo not given) | inactive
